# The supplement of paper PMC12282887
# ± gives the standard deviation of the averaged measurements.
# Experiments:
# Test in all cases: promoter activity interaction Z-score (Lux/OD deviation from empty-vector control); higher = stronger promoter induction by the compound
# [1] = tested on: E. coli BW25113 acrABp lux reporter
# Outline: (§1)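 E. coli BW25113, as wild type or one of three single-gene deletion strains, carried low-copy luxCDABE promoter reporters and grew in 40 µl LB Lennox in 384-well plates at 37°C, with OD600 and luminescence read every 30 min for 12 h. Each compound was run at four 1:2 dilutions in biological duplicates, integration spanned 0–8 h for wild type and 1–9 h for deletion strains, and wells under 10% of the median growth value were dropped. The score is the Z-transformed residual of growth-normalised luminescence fitted against a control.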
# [2] = tested on: E. coli BW25113 marRABp lux reporter
# Outline: as §1
# [3] = tested on: E. coli BW25113 micFp lux reporter
# Outline: as §1
# [4] = tested on: E. coli BW25113 ompFp lux reporter
# Outline: as §1
# [5] = tested on: E. coli BW25113 robp lux reporter
# Outline: as §1
# [6] = tested on: E. coli BW25113 soxSp lux reporter
# Outline: as §1
# [7] = tested on: E. coli BW25113 tolCp lux reporter
# Outline: as §1
# [8] = 20.7 µg/ml, genetic background: wild type
# [9] = 20.7 µg/ml, genetic background: ΔmarA
# [10] = 20.7 µg/ml, genetic background: Δrob
# [11] = 20.7 µg/ml, genetic background: ΔsoxS
# [12] = 41.4 µg/ml, genetic background: wild type
# [13] = 41.4 µg/ml, genetic background: ΔmarA
# [14] = 41.4 µg/ml, genetic background: Δrob
# [15] = 41.4 µg/ml, genetic background: ΔsoxS
# [16] = 82.8 µg/ml, genetic background: wild type
# [17] = 82.8 µg/ml, genetic background: ΔmarA
# [18] = 82.8 µg/ml, genetic background: Δrob
# [19] = 82.8 µg/ml, genetic background: ΔsoxS
# [20] = 165.6 µg/ml, genetic background: wild type
# [21] = 165.6 µg/ml, genetic background: ΔmarA
# [22] = 165.6 µg/ml, genetic background: Δrob
# [23] = 165.6 µg/ml, genetic background: ΔsoxS
smiles,measurement,setting,value
CN(C)C(=N)NC(=N)N [Metformin],promoter activity interaction Z-score,[1]; [8],-0.326 ± 0.14
same,promoter activity interaction Z-score,[1]; [9],0.815 ± 0.45
same,promoter activity interaction Z-score,[1]; [10],-0.31 ± 0.23
same,promoter activity interaction Z-score,[1]; [11],-0.0221 ± 0.28
same,promoter activity interaction Z-score,[1]; [12],-0.0908 ± 0.043
same,promoter activity interaction Z-score,[1]; [13],0.174 ± 0.41
same,promoter activity interaction Z-score,[1]; [14],0.377 ± 0.017
same,promoter activity interaction Z-score,[1]; [15],-0.0209 ± 0.61
same,promoter activity interaction Z-score,[1]; [16],-0.145 ± 0.14
same,promoter activity interaction Z-score,[1]; [17],0.000785 ± 1.4
same,promoter activity interaction Z-score,[1]; [18],0.271 ± 0.043
same,promoter activity interaction Z-score,[1]; [19],-0.155 ± 0.2
same,promoter activity interaction Z-score,[1]; [20],-0.249 ± 0.13
same,promoter activity interaction Z-score,[1]; [21],0.575 ± 0.81
same,promoter activity interaction Z-score,[1]; [22],0.41 ± 0.17
same,promoter activity interaction Z-score,[1]; [23],0.11 ± 0.051
same,promoter activity interaction Z-score,[2]; [8],-0.244 ± 0.08
same,promoter activity interaction Z-score,[2]; [9],0.0455 ± 0.11
same,promoter activity interaction Z-score,[2]; [10],-0.139 ± 0.14
same,promoter activity interaction Z-score,[2]; [11],-0.145 ± 0.0015
same,promoter activity interaction Z-score,[2]; [12],-0.1 ± 0.072
same,promoter activity interaction Z-score,[2]; [13],-0.132 ± 0.1
same,promoter activity interaction Z-score,[2]; [14],-0.0299 ± 0.073
same,promoter activity interaction Z-score,[2]; [15],-0.0239 ± 0.17
same,promoter activity interaction Z-score,[2]; [16],-0.104 ± 0.063
same,promoter activity interaction Z-score,[2]; [17],-0.195 ± 0.23
same,promoter activity interaction Z-score,[2]; [18],-0.113 ± 0.043
same,promoter activity interaction Z-score,[2]; [19],-0.0656 ± 0.052
same,promoter activity interaction Z-score,[2]; [20],-0.551 ± 0.065
same,promoter activity interaction Z-score,[2]; [21],-0.242 ± 0.025
same,promoter activity interaction Z-score,[2]; [22],-0.0241 ± 0.2
same,promoter activity interaction Z-score,[2]; [23],0.145 ± 0.22
same,promoter activity interaction Z-score,[3]; [8],-0.368 ± 0.019
same,promoter activity interaction Z-score,[3]; [9],-0.0629 ± 0.04
same,promoter activity interaction Z-score,[3]; [10],-0.153 ± 0.082
same,promoter activity interaction Z-score,[3]; [11],-0.139 ± 0.14
same,promoter activity interaction Z-score,[3]; [12],-0.177 ± 0.23
same,promoter activity interaction Z-score,[3]; [13],-0.102 ± 0.12
same,promoter activity interaction Z-score,[3]; [14],-0.0244 ± 0.0094
same,promoter activity interaction Z-score,[3]; [15],-0.233 ± 0.015
same,promoter activity interaction Z-score,[3]; [16],-0.161 ± 0.16
same,promoter activity interaction Z-score,[3]; [17],-0.0653 ± 0.072
same,promoter activity interaction Z-score,[3]; [18],-0.0658 ± 0.068
same,promoter activity interaction Z-score,[3]; [19],-0.0678 ± 0.068
same,promoter activity interaction Z-score,[3]; [20],-0.544 ± 0.37
same,promoter activity interaction Z-score,[3]; [21],-0.151 ± 0.025
same,promoter activity interaction Z-score,[3]; [22],-0.0629 ± 0.08
same,promoter activity interaction Z-score,[3]; [23],-0.000873 ± 0.19
same,promoter activity interaction Z-score,[4]; [8],-0.191 ± 0.037
same,promoter activity interaction Z-score,[4]; [9],0.332 ± 0.047
same,promoter activity interaction Z-score,[4]; [10],-0.324 ± 0.2
same,promoter activity interaction Z-score,[4]; [11],-0.0538 ± 0.13
same,promoter activity interaction Z-score,[4]; [12],-0.037 ± 0.014
same,promoter activity interaction Z-score,[4]; [13],-0.125 ± 0.2
same,promoter activity interaction Z-score,[4]; [14],0.267 ± 0.2
same,promoter activity interaction Z-score,[4]; [15],0.0362 ± 0.37
same,promoter activity interaction Z-score,[4]; [16],0.036 ± 0.056
same,promoter activity interaction Z-score,[4]; [17],0.0389 ± 0.14
same,promoter activity interaction Z-score,[4]; [18],0.322 ± 0.37
same,promoter activity interaction Z-score,[4]; [19],0.0576 ± 0.088
same,promoter activity interaction Z-score,[4]; [20],-0.153 ± 0.11
same,promoter activity interaction Z-score,[4]; [21],0.766 ± 0.041
same,promoter activity interaction Z-score,[4]; [22],0.44 ± 0.62
same,promoter activity interaction Z-score,[4]; [23],0.813 ± 0.41
same,promoter activity interaction Z-score,[5]; [8],0.282 ± 0.18
same,promoter activity interaction Z-score,[5]; [9],0.497 ± 0.0053
same,promoter activity interaction Z-score,[5]; [10],-0.187 ± 0.91
same,promoter activity interaction Z-score,[5]; [11],0.397 ± 1.1
same,promoter activity interaction Z-score,[5]; [12],-0.109 ± 0.24
same,promoter activity interaction Z-score,[5]; [13],0.171 ± 0.31
same,promoter activity interaction Z-score,[5]; [14],0.416 ± 0.36
same,promoter activity interaction Z-score,[5]; [15],0.638 ± 1.1
same,promoter activity interaction Z-score,[5]; [16],0.336 ± 0.065
same,promoter activity interaction Z-score,[5]; [17],0.0784 ± 0.21
same,promoter activity interaction Z-score,[5]; [18],0.39 ± 0.41
same,promoter activity interaction Z-score,[5]; [19],0.405 ± 0.19
same,promoter activity interaction Z-score,[5]; [20],-0.305 ± 0.39
same,promoter activity interaction Z-score,[5]; [21],0.28 ± 0.035
same,promoter activity interaction Z-score,[5]; [22],0.519 ± 0.11
same,promoter activity interaction Z-score,[5]; [23],0.649 ± 0.18
same,promoter activity interaction Z-score,[6]; [8],-0.232 ± 0.14
same,promoter activity interaction Z-score,[6]; [9],0.132 ± 0.02
same,promoter activity interaction Z-score,[6]; [10],-0.07 ± 0.0035
same,promoter activity interaction Z-score,[6]; [11],0.26 ± 0.056
same,promoter activity interaction Z-score,[6]; [12],-0.046 ± 0.095
same,promoter activity interaction Z-score,[6]; [13],0.0673 ± 0.055
same,promoter activity interaction Z-score,[6]; [14],0.0305 ± 0.041
same,promoter activity interaction Z-score,[6]; [15],0.0287 ± 0.19
same,promoter activity interaction Z-score,[6]; [16],0.0138 ± 0.19
same,promoter activity interaction Z-score,[6]; [17],-0.0135 ± 0.017
same,promoter activity interaction Z-score,[6]; [18],0.0262 ± 0.22
same,promoter activity interaction Z-score,[6]; [19],-0.0818 ± 0.083
same,promoter activity interaction Z-score,[6]; [20],-0.199 ± 0.039
same,promoter activity interaction Z-score,[6]; [21],-0.0313 ± 0.093
same,promoter activity interaction Z-score,[6]; [22],-0.191 ± 0.24
same,promoter activity interaction Z-score,[6]; [23],0.0168 ± 0.089
same,promoter activity interaction Z-score,[7]; [8],-0.594 ± 0.2
same,promoter activity interaction Z-score,[7]; [9],1.15 ± 1.7
same,promoter activity interaction Z-score,[7]; [10],-0.505 ± 0.25
same,promoter activity interaction Z-score,[7]; [11],-0.306 ± 0.74
same,promoter activity interaction Z-score,[7]; [12],-0.0152 ± 1.1
same,promoter activity interaction Z-score,[7]; [13],-0.186 ± 1
same,promoter activity interaction Z-score,[7]; [14],0.0225 ± 0.69
same,promoter activity interaction Z-score,[7]; [15],-0.32 ± 0.57
same,promoter activity interaction Z-score,[7]; [16],0.0793 ± 0.27
same,promoter activity interaction Z-score,[7]; [17],0.276 ± 0.67
same,promoter activity interaction Z-score,[7]; [18],-0.546 ± 0.36
same,promoter activity interaction Z-score,[7]; [19],0.0771 ± 1.1
same,promoter activity interaction Z-score,[7]; [20],-0.144 ± 0.74
same,promoter activity interaction Z-score,[7]; [21],0.284 ± 1.1
same,promoter activity interaction Z-score,[7]; [22],-0.698 ± 0.026
same,promoter activity interaction Z-score,[7]; [23],0.3 ± 0.58
